# Source: PubChem (National Center for Advancing Translational Sciences (NCATS))
# CtBP-E1A inh: inhibitors of CtBP/E1A interaction. AlphaScreen GST-E1A/His-CtBP binding, 1536-well; active compounds read low. activity change, % (test concentration not listed). 0.49% of 340,000 active. AID 651724; in the data active means activity change below about -65%; inconclusive means mostly about -30% to -63%; further: on the % scale 0 is the no-effect control and ±100 the full control effect
#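 In 5 uL wells, 23 nL compound meets equimolar GST-E1A and His-CtBP (5X stock 125 nM each) for 2 h, 37 °C. Beads (5X, 50 ug/mL) then 1 h, 37 °C, dark.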
# JMJD2A Tudor: JMJD2A Tudor domain (human) inhibition; AID 504339; Potency, µM (doses to about 114 µM), without a hit: at the highest dose activity change, negative = inhibition, hits mostly inhibitors; AlphaScreen JMJD2A-Tudor / H3K4me3 peptide binding; O75164; 4.4% of 390,000 active; further: potency means the concentration at half of the fitted maximal effect; on the % scale 0 is the no-effect control and ±100 the full control effect; nearly all actives have a fitted effect of over 50% in size
# HP1b chromo inh: HP1-beta chromodomain-methylated histone interaction inhibition; 0.56% of 390,000 active; AlphaScreen HP1-beta / biotin-H3K9me3 peptide binding; Potency, µM (titrated, usually from 114 µM), for the others: at the highest dose activity change, negative = inhibition, most hits filed as inhibitors; further: potency means the concentration at half of the fitted maximal effect; nearly all actives have a fitted effect of over 70% in size
#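 HP1-beta protein (50 nM final) preincubated 30 min at room temperature with biotinylated H3(1-18)K9me3 peptide (50 nM) in PBS pH 7.4, 0.01% Tween-20, then compound added for 30 min. AlphaScreen streptavidin donor/nickel chelate acceptor beads (10 ug/mL final), 30 min dark, luminescence read.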
# BAZ2B block: blocks human BAZ2B | Q9UIF8 | AlphaScreen BAZ2B-H3K14Ac peptide displacement | Potency, µM (highest dose often 114 µM), without a hit: at the highest dose activity change, negative = inhibition, usual class: inhibitors | 4.4% of 360,000 active | AID 504333; further: potency means the concentration at half of the fitted maximal effect; on the % scale 0 is the no-effect control and ±100 the full control effect; nearly all actives have a fitted effect of over 60% in size
#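 AlphaScreen displacement: compounds (up to 110uM) incubated 30 min at room temperature with a preformed 50 nM BAZ2B/50 nM biotinylated H3K14Ac peptide complex in PBS pH 7.4 with Tween-20. Donor and acceptor beads at 10 ug/mL final added, 20 min light-protected before reading.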
# G9a inh: inhibitors of human histone lysine methyltransferase G9a; G9a H3K9 monomethylation, AlphaScreen, 2 h; Potency, µM (highest dose often 102 µM), inactives show at the highest dose activity, negative = inhibition, actives largely listed as inhibitors; 8.8% of 350,000 active; AID 504332; further: potency means the concentration at half of the fitted maximal effect; on the % scale 0 is the no-effect control and ±100 the full control effect; nearly all actives have a fitted effect of over 75% in size
#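 Methyltransferase reactions run at room temperature for 2 h (20 nM enzyme, 500 nM biotin-H3K9 peptide, 20 uM SAM) after a 15 min compound preincubation; product detected by AlphaScreen beads and anti-H3K9me1 antibody.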
# Six1-Eya2 blk: inhibitors of human Six1/Eya2 interaction | Q15475+O00167 | AlphaScreen GST-Six1/His-Eya2 binding, biochemical; active compounds read low | activity change, % (no concentration beside the values) | 0.56% of 360,000 active | AID 651725; in the data active means activity change below about -65%; inconclusive means mostly about -30% to -63%; further: on the % scale 0 is the no-effect control and ±100 the full control effect
#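 AlphaScreen luminescence read after one hour at 37 °C in darkness. Pin-transferred compounds met GST-Six1 and His-Eya2 protein (5X stock 250 nM/500 nM) plus glutathione donor and Ni-chelate acceptor beads (5X, 50 ug/mL).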
# * marks the source's active call; other numbers are inactive results; ? = inconclusive; . = no result shown; [ ] = dose if it differs, or a comment. Only some compounds are listed: those with a hit (about 10% of all), similar ones and a draw of the others. Unless noted, the call rests on the fitted dose curve; in most records, active means well fitted inhibition curve with a large enough effect; inconclusive means small, poorly fitted or top-dose-only effect; inactive means no such curve, though single readings can be large or run the other way.
SMILES,CtBP-E1A inh,JMJD2A Tudor,HP1b chromo inh,BAZ2B block,G9a inh,Six1-Eya2 blk
COC(=O)c1[nH]c2cc(OC)c(OC)cc2c1NC(=O)Oc1ccccc1,-23,?,1%,-39%,2.8µM*,-21
COc1ccccc1OCc1ccc(C(=O)Nc2ccc(C)c(C)c2)o1,.,-20%,65%,-16%,-36%[59 µM],.
CN(Cc1cnc2nc(N)nc(N)c2n1)c1ccc(C(=O)N[C@H](CCC(=O)O)C(=O)O)cc1,.,.,.,.,-7%[21.5 µM],.
CC(=O)c1ccc(N2CCN(S(=O)(=O)c3cc4c(cc3C)NC(=O)CO4)CC2)cc1,.,11%,19%,-24%,.,-1
S=c1[nH]nc(-c2cccnc2)n1Cc1ccccc1,5,8.9µM*,11%,-5%,1.3µM*,2
Cc1ccc(S(=O)(=O)NCCSc2nnc(N)s2)cc1,1,-7%,41%,9%,13µM*,4
COc1ccc(-c2oc3cccnc3c2C#CC2(O)CCCCC2)cc1,-13,-11%,64%,-29%,28µM*,9
CCC1(c2ccc(Cl)cc2)NC(=S)N(c2ccc(C)cc2)N1 (centres undefined),-3,79µM*,9%,-35%,28µM*,1
CCOC(=O)C1CCC(CN(Cc2cccc(Br)c2)S(=O)(=O)c2ccc(Cl)cc2)CC1 (centres undefined),.,-5%,52%,12%,10%[59 µM],.
CCOc1ccc(-n2ccnc(SCC(=O)Nc3ccc(OC)cc3OC)c2=O)cc1,2,?,-15%,?,35µM*,-22
O=C(COc1ccccc1)Nc1nnc(-c2ccc(Cl)s2)o1,-20,89µM*,46%,?,14%,-12
NS(=O)(=O)c1ccc(Nc2nc(-c3cccc([N+](=O)[O-])c3)cs2)cc1,-7,-21%,2%,-20%,40µM*,-17
CN1CC2([N+](=O)[O-])CC=C(OCCO)C([N+](=O)[O-])(C1)C2 (centres undefined),1,-18%,10%,-6%,-6%[59 µM],11
COc1ccc(NC2CCCN(C(=O)CSc3ccccc3)C2)cc1 (centres undefined),.,?,-14%,?,35µM*,-18
CC(=O)Nc1sc(N/N=C\c2ccccc2Cl)nc1-c1cccs1,4,?,-3%,15%,-22%[59 µM],-13
COc1cc(CN2CCN(c3cc(C)ccc3C)CC2)cc([N+](=O)[O-])c1O,-4,?,-22%,.,.,-9
O=C1CC(Nc2ccc(N3CCOCC3)cc2)C(=O)N1c1cccc(C(F)(F)F)c1 (centres undefined),-20,?,-15%,56µM*,14µM*,-16
Cc1cc(C)cc(OCc2nnc(SCC(=O)N3CCCCC3)o2)c1,9,-10%,13%,8%,?,3
CN(C)CCNC(=O)C(=O)NCC(c1cccnc1)N1CCN(c2ccccc2)CC1 (centres undefined),.,-27%,7%,-10%,-9%[59 µM],.
O=c1[nH]c(=S)[nH]c2nc(-c3cccs3)cc(C(F)(F)F)c12,4,-15%,36%,-6%,79µM*,?
CN(C)CCN(C(=O)C1CCN(S(=O)(=O)c2cccs2)CC1)c1nc2c(F)cccc2s1,0,-15%,-3%,?,?,3
CCCSc1nc2sc3c(c2c(=O)[nH]1)CCN(Cc1ccccc1)C3,-6,-27%[11.4 µM],10%,-2%,10µM*,-3
CCCCn1c(=O)c(-[n+]2ccccc2)c([O-])c2ccccc21,-1,-5%,49%,?,8.9µM*,-2
CCCn1c(=S)[nH]c2ccccc2c1=O,-22,-5%,11%,-17%,-44%,8
CCOC(=O)c1sc(N)c(C(N)=O)c1C,5,-20%,-13%,.,40µM*,-4
SMILES,CtBP-E1A inh,JMJD2A Tudor,HP1b chromo inh,BAZ2B block,G9a inh,Six1-Eya2 blk
COP(=O)(OC)C(Nc1ccc(C)cc1)c1ccc(Br)cc1 (centres undefined),-16,-27%,16%,.,.,3
CN(C)CCN(C(=O)c1ccccc1Cl)c1nc2c(Cl)cccc2s1,?,25µM*,?,-65%,10µM*,?
CCc1nnc(NS(=O)(=O)c2ccc(NC(=S)NC(=O)c3ccc(OC)cc3)cc2)s1,-12,-17%,-11%,-11%,?,14
COCCCNc1ncnc2onc(-c3ccc(F)cc3)c12,.,4%,18%,4%,-1%[59 µM],.
CC1CC(C)(C)NC(=S)N1CC(=O)NCc1ccc(Cl)cc1 (centres undefined),-3,-14%,11%,-4%,28µM*,2
COc1ccc(CCNC(=S)NCCc2c[nH]c3ccccc23)cc1,.,?,-14%,35µM*,45µM*,-18
Cc1[nH]n(-c2ccccc2)c(=O)c1N=Nc1c(Cl)cccc1Cl,.,-22%,19%,?,22µM*,-23
CC(C)(CC(=O)O)CC(=O)Nc1ccccc1Oc1ccccc1,5,-5%,31%,-2%,0%,10
Cc1cccc(NC(=O)CN2CCCCCC2)c1,5,20µM*,50µM*,?,14µM*,7
COc1ccc(CNS(=O)(=O)NCc2ccc(OC)c(OC)c2)cc1OC,?,3%,16%,0%,0%,-16
CCOc1ccccc1OCCOc1ccccc1OC(C)C,18,71%,141%,49%,115%,31
COc1ccc(-c2cn3nc(N4CCCC(C(=O)Nc5ccc(C)c(C)c5)C4)sc3n2)cc1 (centres undefined),.,-29%,-13%,-1%,-33%[59 µM],.
COc1ccccc1NC(=S)NC(=O)/C=C/c1cccs1,-26,-11%,-22%,.,45µM*,-13
CN(C(=O)CSc1nc2ccc([N+](=O)[O-])cc2s1)C1CCS(=O)(=O)C1 (centres undefined),-4,-18%,71%,-5%,0%[12.7 µM],0
CC1(C)NC(=O)N(CC(=O)OCc2cc(=O)n3cc(Br)ccc3n2)C1=O,8,-3%,21%,.,0%,4
O=S(=O)(c1cccs1)N1CN(C2CCCC2)c2nc3ccccc3nc21,0,-31%,11%,?,?,9
COC(=O)c1c(SCC(=O)Nc2cccc(Cl)c2C)[nH]c2ccccc2c1=O,.,-13%,25%,0%,10%[59 µM],.
CCN(CC(=O)NCc1ccccn1)S(=O)(=O)c1ccc(Cl)cc1,-2,-5%,6%,0%,13µM*,9
COc1ccc(C(=O)Nc2ccc3c(c2)N(C)C(=O)c2ccccc2S3)cc1OC,.,-29%,26%,-13%,-6%[59 µM],.
CCn1c(C(=O)N2CCC(C(=O)N3CCN(c4cccc(C)c4C)CC3)CC2)cc2sccc21,.,?,-12%,22µM*,?,.
C/C(=N\NC(=O)CSc1nc2ccccc2o1)c1ccc(O)cc1,-11,-15%,19%,-19%,16µM*,0
COC(=O)c1cccc(NC(=O)/C=C/c2ccc([N+](=O)[O-])cc2)c1,3,-20%,-10%,-30%,2%[59 µM],7
